# This is part of a sample that, as a whole, favours compounds with a hit. Of some 83,000 tested, about 20% had one in any assay.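 Interpretation: 100, growth as untreated; towards 0, rising growth inhibition; 0, no net growth; 0 to -100, cell death. Compounds scoring below 10 were considered active.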 A number with no mark means an inactive call. Calls of active or inactive are those of the source.
# What was measured:
# Assay in all cases: NCI-60 one-dose screen, 48 h (100 = growth as untreated, 0 = no growth, -100 = all killed)
# Conditions in all cases: 10 µM unless noted
# NCI-H23 lung = system: NCI-H23 lung
# NCI-H322M lung = system: NCI-H322M lung
# HOP-62 NSCLC = system: HOP-62 NSCLC
# NCI-H460 lung = system: NCI-H460 lung
# NCI-H522 lung = system: NCI-H522 lung
# 786-0 renal = system: 786-0 renal
# COLO 205 colon = system: COLO 205 colon
# DU-145 prostate = system: DU-145 prostate
# K-562 leukemia = system: K-562 leukemia
# MALME-3M melanoma = system: MALME-3M melanoma
# MDA-MB-231 breast = system: MDA-MB-231 breast
# RXF 393 renal = system: RXF 393 renal
# SF-268 CNS = system: SF-268 CNS
# SF-295 CNS = system: SF-295 CNS
# SF-539 CNS = system: SF-539 CNS
# UACC-257 melanoma = system: UACC-257 melanoma
# M14 melanoma = system: M14 melanoma
# A549/ATCC NSCLC = system: A549/ATCC NSCLC
# HOP-92 NSCLC = system: HOP-92 NSCLC
Compound,growth (NCI-H23 lung),growth (NCI-H322M lung),growth (HOP-62 NSCLC),growth (NCI-H460 lung),growth (NCI-H522 lung),growth (786-0 renal),growth (COLO 205 colon),growth (DU-145 prostate),growth (K-562 leukemia),growth (MALME-3M melanoma),growth (MDA-MB-231 breast),growth (RXF 393 renal),growth (SF-268 CNS),growth (SF-295 CNS),growth (SF-539 CNS),growth (UACC-257 melanoma),growth (M14 melanoma),growth (A549/ATCC NSCLC),growth (HOP-92 NSCLC)
C=C[C@H]1CCC/C=C/[C@@H]2C[C@H](O)C[C@H]2[C@H](O)/C=C/C(=O)O1,-19.1% (active),-7.72% (active),33.3%,7.05% (active),-37.8% (active),-53.5% (active),-83.1% (active),5.86% (active),9.93% (active),-46.4% (active),-74% (active),-15.2% (active),7.6% (active),17.2%,35.2%,4.69% (active),-10.6% (active),,
CN1C2CCC1/C(=C\c1ccc(Cl)cc1)C(=O)/C2=C/c1ccc(Cl)cc1,62.4%,72.4%,85.8%,47%,54.7%,75.4%,41.7%,41.8%,34.3%,73.7%,67%,87.2%,60.5%,77.4%,91.5%,60.9%,63.8%,63.7%,
COc1ccc2nc3ccccc3c(NCc3ccc(Cl)cc3)c2c1,28.3%,24.6%,42.4%,12.5%,34.7%,-76.9% (active),-61.9% (active),21.5%,-30.2% (active),-81.6% (active),24.3%,-24.2% (active),53.5%,25.8%,-5.77% (active),-52.2% (active),-86.1% (active),23.6%,
CN(C)CCCn1c(=O)c2cc([N+](=O)[O-])ccc2c2cnc3[nH]ccc3c21,58.8%,46.3%,45.1%,17.3%,17.9%,7.2% (active),28%,50.5%,-32.4% (active),68.8%,65.5%,56.3%,45.9%,43.9%,50.9%,87.2%,67.6%,41.5%,
CSc1ccc(/C=C2\C=C(CC(=O)NCc3ccc(C(=O)c4ccccc4)cc3)c3cc(F)ccc32)cc1,-23.2% (active),39.4%,-7.82% (active),-43.7% (active),-38.5% (active),-25.7% (active),-75.6% (active),-34.3% (active),,49.3%,-7.54% (active),-34.1% (active),1.28% (active),-20.2% (active),-36.2% (active),55.2%,-33.2% (active),-0.932% (active),
C#CCNc1nc(NCCNC(=O)CCl)nc(N(C)CCCCc2ccccc2)n1,84.7%,96.4%,94.3%,107%,25.4%,97.5%,91.2%,101%,95.1%,60.3%,90.7%,93.5%,94%,99.4%,106%,113%,78.5%,119%,
CCN(CC)CCCCCCCCNc1c2ccc(Cl)cc2nc2ccc(OC)cc12,-43.8% (active),-39.2% (active),-67.8% (active),-51.6% (active),,-88.8% (active),-84.6% (active),-66.6% (active),-39.3% (active),-65.6% (active),-72.2% (active),-92.8% (active),-73.2% (active),-76% (active),-82% (active),,-82.4% (active),,-75.9% (active)
COc1cccc(N2CCN(c3ncnc4cc[nH]c34)CC2)c1,42.8%,94%,34.2%,66.9%,51.5%,70.9%,88.2%,90.6%,37.7%,75.1%,84.4%,99.3%,90.7%,44.2%,72.8%,47.5%,58.2%,60.2%,
O=S1(=O)NCCCN1CCNc1nccc(-c2c(-c3cccc(O)c3)nc3sccn23)n1,83.7%,85.1%,118%,67.1%,76%,59.3%,32.6%,74.2%,,17.3%,50.7%,64.3%,81.3%,112%,70.3%,39.9%,7.6% (active),124%,
CN1C(=O)NC(Cc2c[nH]c3c(Cl)cccc23)C1=O (centres undefined),102%,120%,107%,112%,96.4%,109%,105%,123%,101%,141%,117%,92.1%,110%,109%,98.4%,116%,108%,102%,
N=c1nc(N2CCCCC2)cc(N)n1O,115%,126%,101%,113%,103%,117%,106%,114%,116%,145%,108%,108%,109%,103%,116%,99.8%,123%,103%,
C=C1C(=O)O[C@H]2[C@H]1CC/C(COC(=O)NCc1ccc(Cn3c(=O)sn(CCCl)c3=O)cc1)=C\CC[C@@]1(C)O[C@@H]21,103%,95.1%,75.3%,97.8%,-68% (active),32.4%,-48.1% (active),36.9%,-13% (active),-28.3% (active),73.5%,5.98% (active),85.2%,107%,83.1%,49.8%,29.5%,86%,
Cc1ccc(OC2=C(C#N)C(=N)N3C(=NN2)Sc2c(C)ccc(C)c23)cc1,85.3%,102%,99.6%,100%,90.4%,110%,106%,122%,98%,120%,95.4%,106%,113%,96.7%,102%,108%,109%,98.6%,
O=C(CSc1nc2c(n1Nc1ccccc1)-c1ccccc1SC2)Nc1nccs1,91.2%,99.7%,101%,99.4%,95.2%,96.8%,121%,105%,84.8%,101%,88.7%,102%,96.2%,122%,97.2%,108%,102%,96.6%,
COc1ccc(C2c3cccn3-c3ccccc3N2C(C)=O)cc1 (centres undefined),99.3%,82.6%,88.8%,97.4%,122%,106%,100%,108%,42%,93%,103%,99.2%,95.8%,98.7%,108%,109%,96.2%,110%,
CS(=O)(=O)c1ccc(C(=O)N/N=C/c2ccc3c(c2)OCO3)cc1,96.9%,96.2%,96.8%,107%,86%,102%,110%,108%,85.5%,105%,107%,120%,104%,101%,105%,59.1%,106%,67.7%,
COC(=O)c1ccc2c(c1)nc(-c1ccc(Cl)cc1)n2-c1cc(C(C)(C)C)[nH]n1,60.7%,92.5%,116%,45.1%,38%,46%,112%,85.9%,34.3%,14.8%,92%,45.7%,68.5%,43.3%,60.4%,62.3%,33.8%,47.2%,
CC(C)OC1OC(OC(C)C)C(OC(C)C)OC1OC(C)C (centres undefined),94.9%,98.1%,123%,104%,70.9%,99.4%,112%,112%,92.5%,119%,91.8%,127%,96.5%,109%,105%,92.2%,99.2%,92.4%,
